The full ranking holds about 8,300 sequences; the median of “log2 fold change of degron read counts, EGFP-low vs EGFP+ sorted cells (limma voom), compound-induced degradation” is about -1.1, and the highest 2% start at about 3.2. What follows is part of a selection rich in the highest values, with near analogues and random picks from the rest.
T1: CRBN, Q96SW2
T1 chain: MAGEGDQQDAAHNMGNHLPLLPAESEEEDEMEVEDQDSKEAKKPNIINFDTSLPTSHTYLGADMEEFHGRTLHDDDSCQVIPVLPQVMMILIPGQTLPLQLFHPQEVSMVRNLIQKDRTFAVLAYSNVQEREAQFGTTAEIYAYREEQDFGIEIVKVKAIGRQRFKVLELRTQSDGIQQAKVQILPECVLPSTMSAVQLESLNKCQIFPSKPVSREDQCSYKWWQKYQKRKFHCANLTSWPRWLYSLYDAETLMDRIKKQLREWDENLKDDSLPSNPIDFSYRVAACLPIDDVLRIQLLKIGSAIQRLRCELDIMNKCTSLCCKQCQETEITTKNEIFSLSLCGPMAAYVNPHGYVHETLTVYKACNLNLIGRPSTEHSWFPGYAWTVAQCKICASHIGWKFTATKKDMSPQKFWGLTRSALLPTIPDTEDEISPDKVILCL


Target: T1, CRBN, Q96SW2
Experiment: log2 fold change of degron read counts, EGFP-low vs EGFP+ sorted cells (limma voom), compound-induced degradation; higher = more compound-induced degradation of the degron-EGFP fusion; degrons are variants of IKZF1/3 zinc finger 2; compound dose not given here
Conditions: Jurkat, 18 h
[1] = compound: compound 19 (5-tert-butyl-thalidomide)
[2] = compound: compound 22 (5-morpholino-thalidomide)
[3] = compound: compound 33 (diphenyl IMiD analogue)
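Note: pooled lentiviral library of zinc finger degron-EGFP fusions in mCherry-positive Jurkat cells, FACS-sorted after compound exposure, with degron abundance counted by next-generation sequencing.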

Sequence	log2 fold change of degron read counts [1]	log2 fold change of degron read counts [2]	log2 fold change of degron read counts [3]	log2 fold change of degron read counts (compound: thalidomide)
FHCEICGRHFTQKGNLLRHIKL [46F_47H_49E_50I_52G_53R_54H_55F_67L_, Q9UKT9]	-0.861	-2.23	-1.35	-1.95
FVCNQCGACFTQKGNLLRHIKL [46F_47V_49N_50Q_52G_53A_54C_55F_67L_, Q9UKT9]	-2.19	-2.11	-0.29	-1.14
LNCPICGFECTQKGNLLRHIKL [46L_47N_49P_50I_52G_53F_54E_55C_67L_, Q9UKT9]	1.07	-0.0323	0.322	1
FWCEQCGARFTQKGNLLRHIKL [46F_47W_49E_50Q_52G_53A_54R_55F_67L_, Q9UKT9]	1.69	3.12	0.0332	-0.593
FMCPICGRPFTQKGNLLRHIKL [46F_47M_49P_50I_52G_53R_54P_55F_67L_, Q9UKT9]	0.216	0.55	1.39	0.856
FSCEICGREFTQKGNLLRHIKL [46F_47S_49E_50I_52G_53R_54E_55F_67L_, Q9UKT9]	-2.51	-2.86	-1.9	-2.01
FACDQCGASFTQKGNLLRHIKL [46F_47A_49D_50Q_52G_53A_54S_55F_67L_, Q9UKT9]	-0.53	-1.83	-2.25	-3.41
FYCEVCGATFTQKGNLLRHIKL [46F_47Y_49E_50V_52G_53A_54T_55F_67L_, Q9UKT9]	3.1	4.14	2.47	1.12
FGCEVCGATFTQKGNLLRHIKL [46F_47G_49E_50V_52G_53A_54T_55F_67L_, Q9UKT9]	3.09	2.54	0.976	0.784
FDCEVCGATFTQKGNLLRHIKL [46F_47D_49E_50V_52G_53A_54T_55F_67L_, Q9UKT9]	0.941	-0.571	-0.022	0.317
FRCEVCGATFTQKGNLLRHIKL [46F_47R_49E_50V_52G_53A_54T_55F_67L_, Q9UKT9]	-0.885	-1.05	1.42	1.06
FQCEVCGATFTQKGNLLRHIKL [46F_47Q_49E_50V_52G_53A_54T_55F_67L_, Q9UKT9]	0.152	2.64	2.01	3.74
FACEVCGATFTQKGNLLRHIKL [46F_47A_49E_50V_52G_53A_54T_55F_67L_, Q9UKT9]	3.32	2.03	0.449	-0.11
FSCEVCGATFTQKGNLLRHIKL [46F_47S_49E_50V_52G_53A_54T_55F_67L_, Q9UKT9]	2.73	2.4	1.63	1.3
FWCEVCGATFTQKGNLLRHIKL [46F_47W_49E_50V_52G_53A_54T_55F_67L_, Q9UKT9]	2.75	3.75	1.87	0.335

— the supplement of paper PMC12645437, “Orthogonal IMiD-Degron Pairs Induce Selective Protein Degradation in Cells” (ACS Chemical Biology, 2025)
